Hit rate of the full screen: of about 3,200 compounds, about 300 (9.4%) showed activity. The sample as a whole holds a higher share of actives than the screen did.
Test system: A673/TR/shEF
Assay: cell viability (LOESS-normalised, relative to median of negative controls) (log2 ratio); higher = more viable cells (less compound effect), active = hit call of the paper (over 3 MAD below the median)
Conditions: treatment time: 72 h
In short: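 A673/TR/shEF Ewing sarcoma cells were plated at 1,500 per well in 384-well plates and cultured with or without doxycycline, added 24 h before compounds, to induce EWS-FLI1 shRNA knockdown. Library compounds at two or more concentrations, alongside DMSO controls, were applied for three days. Cell viability was measured by CellTiter-Glo luminescence on an Envision reader. Readings were LOESS-corrected per plate, divided by the median of negative controls and log2-transformed, and hits were wells lying at least three median absolute deviations from the median of all screened wells.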

[1] = 0.25 µM, library screen: screen1, EWS-FLI1 expression: high (no doxycycline)
[2] = 0.25 µM, library screen: screen1, EWS-FLI1 expression: low (doxycycline-induced shRNA knockdown)
[3] = 2.5 µM, library screen: screen1, EWS-FLI1 expression: high (no doxycycline)
[4] = 2.5 µM, library screen: screen1, EWS-FLI1 expression: low (doxycycline-induced shRNA knockdown)
[5] = 0.103 µM, library screen: screen3, EWS-FLI1 expression: high (no doxycycline)
[6] = 0.103 µM, library screen: screen3, EWS-FLI1 expression: low (doxycycline-induced shRNA knockdown)
[7] = 0.308 µM, library screen: screen3, EWS-FLI1 expression: high (no doxycycline)
[8] = 0.308 µM, library screen: screen3, EWS-FLI1 expression: low (doxycycline-induced shRNA knockdown)
[9] = 0.926 µM, library screen: screen3, EWS-FLI1 expression: high (no doxycycline)
[10] = 0.926 µM, library screen: screen3, EWS-FLI1 expression: low (doxycycline-induced shRNA knockdown)
[11] = 2.8 µM, library screen: screen3, EWS-FLI1 expression: high (no doxycycline)
[12] = 2.8 µM, library screen: screen3, EWS-FLI1 expression: low (doxycycline-induced shRNA knockdown)
[13] = 8.3 µM, library screen: screen3, EWS-FLI1 expression: high (no doxycycline)
[14] = 8.3 µM, library screen: screen3, EWS-FLI1 expression: low (doxycycline-induced shRNA knockdown)
[15] = 25 µM, library screen: screen3, EWS-FLI1 expression: high (no doxycycline)
[16] = 25 µM, library screen: screen3, EWS-FLI1 expression: low (doxycycline-induced shRNA knockdown)

Measured: cell viability (log2)

NC(C(=O)O)C(O)C(O)C(O)CO (stereo unspecified)
inactive: [1] 0.0607 | [2] 0.059 | [3] 0.025 | [4] 0.121

COc1ccccc1NC(=O)C1=C(C)NC(=O)NC1c1ccc(Cl)cc1 (stereo unspecified)
inactive: [1] 0.0563 | [2] 0.0447 | [3] 0.0428 | [4] 0.00886

O=C(CSc1nnc(Cc2ccccc2)o1)c1ccc(Cl)cc1
inactive: [1] 0.0547 | [2] 0.0748 | [3] 0.133 | [4] -0.101

C[C@H]1CC[C@@H](C(C)(C)O)CC2=C1CC[C@@H]2C
inactive: [1] -0.0585 | [2] 0.0603 | [3] 0.0212 | [4] 0.083

C[C@@H](Oc1cc(-c2cnn(C3CCNCC3)c2)cnc1N)c1c(Cl)ccc(F)c1Cl
inactive: [5] 0.0466 | [6] 0.078 | [7] 0.0248 | [8] 0.0309 | [9] 0.0194 | [10] 0.0561 | [11] -0.012 | [12] 0.0202 | [14] 0.0761 | [16] -0.0839
active: [13] -0.189 | [15] -1.08

COC(=O)C1=C(C)N=c2sc(=Cc3cccs3)c(=O)n2C1c1ccc(OC)cc1 (stereo unspecified)
inactive: [1] 0.0442 | [2] 0.034 | [3] 0.0701 | [4] 0.111

CNC(=O)c1cc2c(cn1)[nH]c1ccccc12
inactive: 0.25 µM, library screen: screen2, EWS-FLI1 expression: high (no doxycycline) 0.143 | 0.25 µM, library screen: screen2, EWS-FLI1 expression: low (doxycycline-induced shRNA knockdown) 0.0456 | 2.5 µM, library screen: screen2, EWS-FLI1 expression: high (no doxycycline) 0.152 | 2.5 µM, library screen: screen2, EWS-FLI1 expression: low (doxycycline-induced shRNA knockdown) 0.0711

CNC(=O)c1ccccc1Sc1ccc2c(/C=C/c3ccccn3)n[nH]c2c1
active: [13] -0.181 | [15] -0.513
inactive: [5] -0.00228 | [6] 0.0386 | [7] 0.0978 | [8] 0.044 | [9] 0.0712 | [10] 0.145 | [11] 0.0241 | [12] 0.188 | [14] 0.195 | [16] -0.0147

CC(C)=CCC[C@@H](C)[C@H]1CC[C@@]2(C)C3=C(CC[C@]12C)[C@@]1(C)CC[C@H](O)C(C)(C)[C@@H]1CC3
inactive: [1] 0.101 | [2] -0.00557 | [3] 0.158 | [4] 0.0178

O=C(O)CCCCCCCn1ccnc1
inactive: [1] 0.124 | [2] 0.0433 | [3] 0.168 | [4] 0.0749

Reference: the supplement of paper PMC6089552
